esBAF inh – Bmi1 luciferase reporter increase in mESCs, primary screen, esBAF inhibitor project, mouse ES cells, Bmi1 luciferase knock-in, single point; actives 2% (n = 350,000); reporter increase, % at 12.5 µM; AID 602393, 2012; 24 h; 100% = twice the neutral-well signal; in the data active = activation above about 40%; inconclusive = no clear call, values can overlap the other calls;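 also: a rise in the Bmi1 reporter signal indicates esBAF inhibition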
miR122 inh – miR-122 Renilla sensor signal increase in Huh7, primary screen, miR-122 inhibitor project, cell-based, single point, plate reader; Huh7 miR-122 Renilla luciferase sensor, 48 h; neutral wells = 0, positive control = 100; activation (reporter increase), % at 12.5 µM; actives 0.3% (n = 340,000); AID 602342, 2012;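 active = mean replicate activation score at least 90 and every replicate individually at or above 90; inconclusive = only one of the two criteria met; inactive = neither criterion met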;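 also: higher luciferase means less miR-122 activity so hits act as miR-122 inhibitors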
MITF TRPM1 HTS – activators of MITF-driven TRPM1 promoter reporter, primary screen, cell-based, SK-MEL-5, luciferase, single point | activation, % at 12.5 µM | AID 588334, 2011 | SK-MEL-5 TRPM1-promoter luciferase, 24 h; % of positive control, neutral wells = 0 | actives 0.75% (n = 300,000);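 active = mean activation of at least 80% with every replicate also reaching 80%; inconclusive = mean reaches 80% but some replicate falls short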
Wnt act – Wnt/beta-catenin pathway activators, primary screen, cell-based, plate reader, single point; activation, % at 9.35 µM; AID 743398, 2014; actives 1.2% (n = 300,000); Wnt/beta-catenin reporter cell assay, activator; in the data active = activation above about 30%, passing the limit was not always enough; inconclusive = no clear call, values can overlap the other calls
HIV Env fusion – inhibitors of HIV-1 Env-driven cell-cell fusion, primary screen, HeLa-JRFL effector, CEM21 target cells, luciferase; inhibition, % at 12.3 µM; AID 651610, 2012; actives 1.1% (n = 360,000);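 active = mean replicate inhibition score of at least 50 and every replicate individually at or above 50; inconclusive = only one of the two criteria met; inactive = mean below 50 and not all replicates reaching 50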
Numbers stand for hits; – = inactive; ? = inconclusive; · = no result given; [ ] = remark or other dose. Sampled rows, rich in hits. Any-hit rate of the full collection: about 3.4%.

SMILES	esBAF inh	miR122 inh	MITF TRPM1 HTS	Wnt act	HIV Env fusion
O=C(/C=C/Nc1ccccc1Oc1ccccc1)c1ccco1	–	–	–	–	–
Cc1ccc(-c2[nH]n3c(=O)c4c(nc3c2C)CCCC4)cc1	53.4	–	·	·	–
CN(C)C(=O)C[C@@H]1C[C@@H]2c3cc(NC(=O)c4ccc5c(c4)OCO5)ccc3O[C@@H]2[C@@H](CO)O1	–	–	·	·	·
COc1ccccc1Nc1nnc(SCC2CCCCO2)s1 (stereo unspecified)	·	·	–	–	–
CO[C@@H]1CN(C)C(=O)c2cc(NC(=O)NC(C)C)ccc2OC[C@@H](C)N(Cc2ccc(-c3ccccn3)cc2)C[C@@H]1C	–	–	·	·	·
COCC(=O)Nc1ccc2c(c1)C(=O)N(C)C[C@H](OC)[C@H](C)CN(C(=O)NC(C)C)[C@H](C)CO2	–	–	·	·	·
CC(=O)NCCc1ccc(C(=O)COC(=O)c2cc(C)oc2C)cc1	–	·	–	37	–
CCCCc1c(-c2ccc(OC)cc2)ncn1CCc1ccccc1OC	·	·	·	–	–
O=C(NC1CCCCCCC1)c1ccccc1O	92.0	–	–	–	·
C[C@H](CO)N1C[C@H](C)[C@H](CN(C)S(=O)(=O)c2cccs2)Oc2ccc(NC(=O)C3CCCCC3)cc2CC1=O	–	–	·	·	61[16.7 µM]
O=C(/C=C/Nc1cccc(F)c1)c1ccco1	44.5	–	92.5	·	–
O=C1CCC(C(=O)N2CCSCC2)CN1CCc1ccccc1 (stereo unspecified)	–	–	–	–	–
CCOCCCNc1ncnc2c1[nH]c1ccccc12	–	–	–	–	·
N#Cc1cccc(-c2ccc3c(c2)[C@H]2[C@H](CCN2C(=O)CN2CCOCC2)[C@H](CO)N3)c1	–	–	·	·	·
Cc1cn(-c2ccc(Br)cc2)[nH]c1=O	52	–	–	–	·
Cc1ccc(S(=O)(=O)N(C)C[C@@H]2Oc3ccc(NC(=O)Nc4ccc5c(c4)OCO5)cc3CC(=O)N([C@@H](C)CO)C[C@@H]2C)cc1	–	113.4[16.7 µM]	·	·	–
Cc1cc(C)c(C(=O)CN2C(=O)NC3(CCCCC3)C2=O)cc1C	·	–	–	–	–
COc1ccc(NC(=O)c2ccc3snnc3c2)cc1	56.4	–	–	·	·
CCCN(C)C[C@H]1Oc2ncc(-c3ccccc3)cc2C(=O)N([C@H](C)CO)C[C@H]1C	–	–	·	·	–
O=C(Nc1cccc(NC(=O)c2cccnc2)c1)c1cccnc1	–	–	–	·	·
COc1ccc(NC(=O)Nc2ccc3nccnc3c2)cc1	55.2	–	95.8	·	·
CCCC#Cc1ccc2c(c1)O[C@H](CN(C)C(=O)c1ccccn1)[C@@H](C)CN([C@H](C)CO)S2(=O)=O	–	128[16.7 µM]	·	·	–
O=C(CN1C(=O)c2ccccc2S1(=O)=O)c1ccc2c(c1)OCCCO2	·	–	·	–	90.7
O=C(CN1C(=O)c2ccccc2S1(=O)=O)c1ccc2c(c1)OCCO2	·	–	·	–	84.2
CC(C)C#Cc1ccc2c(c1)O[C@H](CN(C)C(=O)c1ccccn1)[C@H](C)CN([C@H](C)CO)S2(=O)=O	–	–	·	·	–
SMILES	esBAF inh	miR122 inh	MITF TRPM1 HTS	Wnt act	HIV Env fusion
Oc1ccccc1/C=N/Nc1cccc2cccnc12	50	–	·	67	–
C[C@@H]1CCCCO[C@H](CN(C)S(=O)(=O)c2ccc(F)cc2)[C@H](C)CN([C@@H](C)CO)C(=O)c2cc(NC(=O)Nc3cccc4ccccc34)ccc2O1	–	–	·	·	–
Cc1cc2oc(C(=O)Nc3cccnc3)c(C)c2cc1C	78	–	–	–	–
CNC[C@H]1Oc2ccc(N)cc2C(=O)N([C@H](C)CO)C[C@@H]1C	–	–	·	·	–
Cn1nc(C(C)(C)C)cc1NC(=O)C1(C)CCN1C(=O)Cc1ccc(-c2ccccc2)cc1 (stereo unspecified)	–	–	·	–	62
CO[C@@H]1CN(C)C(=O)c2cc(NC(=O)c3ccccc3)ccc2OC[C@@H](C)N(C)C[C@@H]1C	–	–	·	·	·
C[C@@H]1CN([C@H](C)CO)C(=O)c2cc(NC(=O)Nc3ccc(C(F)(F)F)cc3)ccc2O[C@@H](C)CCCCO[C@@H]1CN(C)S(=O)(=O)c1ccc(F)cc1	–	–	·	·	–
COc1ccc(C(C(=O)NC2CCCC2)N(C(=O)c2ccco2)c2ccc(OC)c(OC)c2)cc1 (stereo unspecified)	–	–	–	–	–
C/C(=N\NC(=O)c1ccc2c(c1)OCCO2)c1ccccc1	–	–	·	47	–
Cc1cc(S(=O)(=O)NCCc2ccccc2)c(C)s1	–	226	–	–	–
Oc1ccc(-c2nc3ccccc3s2)cc1	–	–	–	47.0	–
COCC(=O)Nc1ccc2c(c1)OC[C@H](C)N(CC1CC1)C[C@@H](C)[C@@H](OC)CN(C)C2=O	–	·	·	·	–
CC(=O)Nc1ccc2c(c1)CCc1ccccc1-2	–	–	–	–	–
COc1cc(C)nc(NCc2ccccc2)n1	–	–	·	–	–
O=C(CCc1nc(-c2ccccc2F)no1)Nc1cccnc1	·	·	–	–	59
Cc1ccc(-c2nc3ccccc3nc2Cl)cc1	·	·	–	–	–
CCCC1Oc2ccccc2C(=O)N(CC(=O)c2ccc3c(c2)OCCO3)C1=O (stereo unspecified)	60.5	–	–	–	–
CN(C)CC(=O)Nc1ccc2c(c1)[C@H]1C[C@@H](CC(=O)NCc3ccccc3)O[C@H](CO)[C@H]1O2	–	–	·	·	–
CC(=NNC(=O)c1cccs1)c1ccc2c(c1)OCCO2	47	–	105	?	·
COc1ccccc1CNC(=O)C[C@H]1C[C@@H]2c3cc(NS(=O)(=O)c4ccc(F)cc4)ccc3O[C@@H]2[C@H](CO)O1	–	–	·	·	94[16.7 µM]
COc1ccc(CCNC(=O)c2cccn2C)cc1	50	–	–	–	–
O=C(COc1ccc(Br)cc1Br)NC(=O)NC1CCCC1	·	·	104	–	–
Cc1cc(C(=O)CSc2nnnn2C)c(C)n1-c1cccc(F)c1	–	–	98	·	–
Oc1ccccc1/C=N/Nc1nc2ccccc2o1	–	–	–	?	–
C[C@@H]1CN([C@@H](C)CO)C(=O)c2cccc(NC(=O)c3ccncc3)c2O[C@H]1CN(C)CC1CCCCC1	–	–	·	·	99[16.7 µM]
SMILES	esBAF inh	miR122 inh	MITF TRPM1 HTS	Wnt act	HIV Env fusion
CC(C)(C)NC(=O)NC(=O)COc1ccccc1C#N	–	–	121	40	–
O=C(Nc1ccon1)c1csc2c1CCCC2	–	–	–	–	·
O=C(C1CCOCC1)N1C[C@@H]2[C@H](c3ccccc31)[C@@H](CO)N2C(=O)Nc1cccc(F)c1	–	–	·	·	·
COc1ccc(/C=C/C(=O)c2ccccn2)cc1	·	·	–	75	–
Cn1c(-c2ccccc2F)cc2onc(-c3ccccc3)c2c1=O	–	–	–	–	–
CN1C(=O)c2cc(NC(=O)c3ccc(F)c(F)c3)ccc2OC[C@H]2O[C@H](CC(=O)N3CCOCC3)CC[C@H]21	–	–	·	·	–
N#C/C(=C/c1ccc(N2CCCCCC2)o1)c1ccc(F)cc1	–	–	–	–	·
